Bioassay records deposited in PubChem by The Scripps Research Institute Molecular Screening Center.
LRH-1 inv ag: inverse agonists of human LRH-1 (NR5A2). HEK293T StAR-luciferase reporter, LRH-1 transfected, 24 h. inhibition, % at 3.6 µM. 360,000 compounds, 0.13% hits. AID 602396;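 active = inhibition above the mean inhibition of all tested compounds plus 3 SD, cut at about 73% in these data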
NCOA3 inh: inhibitors of human steroid receptor coactivator 3 (SRC3); Q9Y6Q9; HEK293 GAL4-SRC3 luciferase reporter, luminescence; inhibition, % at 3.6 µM; 360,000 compounds, 0.17% hits;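 active = inhibition above a per-campaign cutoff, the mean of all compounds plus 3 SD, cut at about 60% in these data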;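 note: higher means less SRC3-driven luciferase light from the GAL4 reporter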
SRC2 inh: inhibits human steroid receptor coactivator 2; inhibition, % at 9 µM; HEK293 GAL4-SRC2 luciferase reporter, luminescence; Q15596; 370,000 compounds, 0.17% hits;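 active = inhibition above the mean inhibition of all tested compounds plus 3 SD, set per campaign, cut at about 52% in these data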
COUP-TFII inh: inhibitors of human COUP-TFII (NR2F2) | P24468 | HEK293T NGFI-A luciferase reporter, luminescence | inhibition, % at 8.6 µM | 370,000 compounds, 0.7% hits | AID 686940;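 active = inhibition above a per-plate cutoff, mean inhibition of test wells between control levels plus 3 SD, cut at about 38% in these data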;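 note: cells cotransfected with COUP-TFII expression vector driving the NGFI-A reporter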
Target sequence (P24468 whole entry, looked up): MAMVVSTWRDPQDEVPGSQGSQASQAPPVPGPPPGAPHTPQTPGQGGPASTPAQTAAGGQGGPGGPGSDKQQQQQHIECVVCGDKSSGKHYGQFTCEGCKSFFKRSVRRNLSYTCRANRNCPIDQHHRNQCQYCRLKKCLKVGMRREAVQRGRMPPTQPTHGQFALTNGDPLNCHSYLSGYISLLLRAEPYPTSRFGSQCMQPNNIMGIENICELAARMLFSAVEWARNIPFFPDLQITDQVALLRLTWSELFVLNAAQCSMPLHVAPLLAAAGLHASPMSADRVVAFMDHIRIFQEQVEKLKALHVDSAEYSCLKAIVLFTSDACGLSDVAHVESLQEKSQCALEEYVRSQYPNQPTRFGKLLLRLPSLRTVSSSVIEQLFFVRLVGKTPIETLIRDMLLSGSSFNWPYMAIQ
NCOA1 inh: human NCOA1 inhibition | Q15788 | HEK293 GAL4-SRC1 luciferase reporter, luminescence | inhibition, % at 3.6 µM | 360,000 compounds, 0.12% hits;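 active = inhibition above the campaign mean plus 3 SD, with each screening campaign given its own cutoff, cut at about 60% in these data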
VP16 Luc counter: VP16 inhibition counter-screen for COUP-TFII; shares compounds with COUP-TFII inh; 2,500 compounds, 25% hits; inhibition, % at 8.5 µM; AID 687007; HEK293 Gal4-VP16 luciferase reporter, luminescence; in the data active = inhibition above about 13%
NR2F2 inh conf: COUP-TFII (NR2F2) inhibition, confirmation assay | shares compounds with COUP-TFII inh | inhibition, % at 8.5 µM | HEK293 NGFI-A luciferase reporter, luminescence | AID 687008 | 2,500 compounds, 45% hits;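 active = mean inhibition over three repeats above a set limit taken from the earlier primary screen, cut at about 38% in these data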
Hits are given with their value; i = inactive; nt = no result shown. Hits are enriched below; roughly 0.84% of the tested compounds scored in any of these assays.

SMILES	LRH-1 inv ag	NCOA3 inh	SRC2 inh	COUP-TFII inh	NCOA1 inh	VP16 Luc counter	NR2F2 inh conf
COC(=O)C1=C(C)N(Cc2ccccc2C(F)(F)F)C(=NCc2cc(OC)c(OC)c(OC)c2)NC1c1cccc(F)c1 (centres undefined)	nt	nt	i	i	nt	nt	nt
Cc1cc(NC(=O)Cc2cn(Cc3ccccc3)c3ccccc23)ccc1Oc1cccnc1	nt	nt	i	i	nt	nt	nt
O=C(Nc1ccc(Cl)cc1)c1csc(COCCO)n1	i	i	i	i	i	nt	nt
N#Cc1cc2cc3c(cc2nc1SCC(=O)N1CCOCC1)OCCO3	i	i	i	46	i	24	59
COCCn1c(C)cc(C(=O)COC(=O)c2cc3c(s2)CCC3)c1C	i	i	i	i	i	nt	nt
Nc1ccc(-c2nc3c(Cl)cc(N)cc3[nH]2)cc1	i	i	53.3	47.8	i	57.2	i
COc1ccc(OC)c(CC(=O)Nc2ccc3c(c2)CCC3)c1	i	i	i	i	i	nt	nt
CN(C)c1ccc(CC(=O)N2CCCC(c3cc(C(=O)Nc4ccc(C(C)(C)C)cc4)no3)C2)cc1 (centres undefined)	i	i	i	64	i	14	61
COc1ccc(CNc2cc(C)nc3ncnn23)c(OC)c1	i	i	i	65	i	i	i
COc1ccc(-c2csc3ncnc(NCCCO)c23)cc1	i	i	i	44	67	14	i
COc1ccc(CNc2nn3c(-c4cccc(C(=O)N(C)C)c4)cnc3s2)cc1	i	i	i	i	i	nt	nt
Cc1ccc(OCC(=O)Nc2ccncc2)cc1C	i	i	i	i	i	nt	nt
OCCC1CN(Cc2nc(-c3ccc(F)cc3)cs2)CCN1CCc1ccccc1 (centres undefined)	i	i	i	i	i	nt	nt
COc1ccc(CN2CCN(C(C)C)C(CCO)C2)cc1Cn1cncn1 (centres undefined)	i	i	i	i	i	nt	nt
CCOc1ccc(-c2cc(CCCC(=O)NCc3ccco3)no2)cc1	i	i	60	43	i	i	i
Nc1nc2ncc(CNc3ccc(C(=O)N[C@@H](CCC(=O)O)C(=O)O)cc3)nc2c(=O)[nH]1	i	i	i	i	i	nt	nt
COCCn1c(C)cc(C(=O)COC(=O)c2cccc(O)c2)c1C	i	i	i	72	i	64	87
Cc1cc(/C=C2/C(=O)NN(c3ccccc3)C2=O)c(C)n1-c1ccc(O)cc1	i	i	i	57.4	i	i	i
COc1ccc2c(c1)sc1nc(-c3ccccc3)cn12	i	i	61.2	46.6	i	47.4	39.7
CCc1ccc(S(=O)(=O)/N=C2\C=C(Nc3cccc(C(=O)O)c3)C(=O)c3ccccc32)cc1	i	i	i	i	i	nt	nt
Nc1[nH]c(C(=O)c2ccc(Br)cc2)c(-c2ccccc2)c1C(=O)NCCc1c[nH]c2ccccc12	nt	nt	i	i	nt	nt	nt
COc1ccc(NS(=O)(=O)c2ccc(OC)c(N(C)S(=O)(=O)c3ccc(Cl)cc3)c2)cc1	i	i	i	57	i	i	i
COC(=O)[C@]12C[C@H](CC(=O)NCc3ccc(OC)c(OC)c3)C(=O)N(CCc3ccc(OC)c(OC)c3)C1=C[C@H](C(C)(C)C)O[C@@H]2C	nt	nt	i	i	nt	nt	nt
CCOc1ccc(-c2cc(CCCC(=O)NCc3ccc(C)cc3)no2)cc1	i	i	65	44	i	32	i
COc1cc(C(=O)NC2CCCCN(Cc3cccc(C(F)(F)F)c3)C2=O)cc(OC)c1OC (centres undefined)	nt	nt	i	i	nt	nt	nt
SMILES	LRH-1 inv ag	NCOA3 inh	SRC2 inh	COUP-TFII inh	NCOA1 inh	VP16 Luc counter	NR2F2 inh conf
COC(=O)C1=C(C)N(C)C(=NCc2ccc3c(c2)OCO3)NC1c1ccccc1 (centres undefined)	nt	nt	i	i	nt	nt	nt
COc1ccc(CNn2c(-c3cccs3)nc3ccccc3c2=O)cc1OC	i	i	i	38	i	i	i
O=[N+]([O-])c1ccc(Cl)c(C2Nc3cccc4cccc(c34)N2)c1	i	i	i	41	i	i	i
C[C@@H]1C=CCCO[C@]12C(=O)N(Cc1ccccc1C(F)(F)F)c1cccc(Br)c12	nt	nt	i	i	nt	nt	nt
NCCOc1ccccc1-c1ccccc1	i	i	i	i	i	nt	nt
CCCCCCCCCCCCCCCC[n+]1cccc2ccccc21	i	61.8	i	54.2	i	15.4	63.2
